Measured values reported in PubChem BioAssay (NCI).
Several values for one entry are separate records, joined by “and”; a condition that tells them apart may be missing. Identical values can stand only once. This is part of a sample that, as a whole, favours compounds with a hit. Of some 83,000 tested, about 20% had one in any assay.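 Growth was measured after 48 h exposure to one concentration of compound in 96-well plates. Values under 10 count as active.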 Activity calls are given as the source filed them.

system: MDA-MB-468 breast; assay: NCI-60 one-dose screen, 48 h (100 = growth as untreated, 0 = no growth, -100 = all killed); settings: 10 µM unless noted

Row | Compound | growth
1 | O=C1NC(c2ccc(F)cc2)N=C2C(c3ccccc3)=NOC12 (stereo not given) | 103% (inactive)
2 | Nc1c(-c2nc3ccccc3c(=O)[nH]2)nnn1-c1ccc(Cl)cc1 | 105% (inactive)
3 | COc1ccc(-c2nn(-c3ccc(NC(=O)c4ccc(Cl)c(Cl)c4)cc3)cc2-c2ccncc2)cc1Cl | 47% (inactive)
4 | CCOc1ccc(C(C[N+](=O)[O-])Sc2ccccc2N)cc1 (stereo not given) | -58.4% (active)
5 | CSc1nc(N)nc2c1ncn2C | 108% (inactive)
6 | Nc1nc(Nc2ccc(F)cc2)nn1C(=O)c1cc(Cl)ccc1Cl | 60.6% (inactive)
7 | O=C1C=CC[C@H](/C=C/c2ccccc2)O1 | 10.2% (inactive)
8 | Brc1ccccc1Nc1ccc2nnc(-c3ccncc3)n2n1 | 85.3% (inactive)
9 | C=CC(=O)Nc1cc2c(Nc3ccc(F)c(Cl)c3)ncnc2cc1OCCCN1CCOCC1 | -31.5% (active)
10 | O=C1CCC/C=C\C[C@H]2C=CC(=O)/C2=C/C[C@H](CCc2cccc(C(F)(F)F)c2)O1 | -38.3% (active)
11 | COC(=O)c1c2c(c(C)[n+]([O-])c1C)C(=O)C=C(NCc1ccc(Br)cc1)C2=O | -60.1% (active)
12 | O=C(NCCc1ccc(O)c(O)c1)C12CC3CC(CC(C3)C1)C2 | 87.4% (inactive)
13 | Cc1cc(N(CCCNc2ccnc3cc(Cl)ccc23)Cc2ccc3c(c2)OCO3)nc(N2CCCCC2)n1 | -45.2% (active)
14 | Oc1ccc([S+](c2ccc(O)cc2)c2ccc(O)cc2)cc1 | 98% (inactive)
15 | CN(C)c1ccc2nc3ccc(=[N+](C)C)cc-3sc2c1 | -31.5% (active) and -9.26% (active) and -4.98% (active)
16 | COc1ccc(Cn2cc(C#N)c(N)c2C(C)=O)cc1 | 102% (inactive)
17 | CCN(CC)c1ccc2nc3ccc(N=Nc4ccc(N(C)C)cc4)cc3[n+](-c3ccccc3)c2c1 | -65.6% (active)
18 | COc1cccc(NC(=O)c2sc3nc(C)c(C(O)c4ccccc4)cc3c2N)c1 (stereo not given) | 14.3% (inactive)
19 | O=[N+]([O-])c1ccc(N=Nc2c(O)c(N=Nc3cc([N+](=O)[O-])cc([N+](=O)[O-])c3O)cc(N=Nc3cc(S(=O)(=O)O)cc4cc(S(=O)(=O)O)cc(O)c34)c2O)cc1 | 100% (inactive)
20 | O=C(CN1CCOCC1)Nc1nc(-c2cc3ccccc3oc2=O)cs1 | 107% (inactive)

Row | Compound | growth
21 | CC(C)(C)n1cc(-c2ccnc(NCCCNS(=O)(=O)c3ccc(F)cc3)c2)c(-c2cccc(O)c2)n1 | 24.3% (inactive)
22 | CN1CCCC1=Nc1ccccc1 | 107% (inactive)
23 | COc1ccc2nc(-c3ccc(Cl)cc3)cc(-c3nnc(SCC(=O)Nc4ccc(/C(C)=N\O)cc4)o3)c2c1 | 58.4% (inactive)
24 | Cn1c(C(=O)c2cccc3ccccc23)nc2ccccc21 | -1.13% (active)
25 | c1ccc(CCn2nnc3c(Nc4ccc(N5CCOCC5)cc4)ncnc32)cc1 | 76% (inactive)
26 | CCCCCCCCCCCCCCCC(N)c1ccccc1 (stereo not given) | -82.2% (active)
27 | CN1C(=O)NC(Cc2c[nH]c3c(Cl)cccc23)C1=O (stereo not given) | 110% (inactive)
28 | COc1cc(OC)c(S(N)(=O)=O)cc1C(=O)/C=C/c1ccccc1 | -43.4% (active)
29 | FC(F)(F)c1[nH]ncc1-c1nc2ccc3[nH]ncc3c2c2c1CCCC2 | 19.7% (inactive)
30 | Cc1ccc(N=Nc2c(N)nc(N)[nH]c2=O)cc1C | 84.5% (inactive)
31 | Cc1cc(NCc2cc(Nc3ccnc4cc(Cl)ccc34)ccc2F)nc(N2CCN(c3ccccc3)CC2)n1 | 30.2% (inactive)
32 | O=C(Cn1c(-c2ccccc2)nc2cc(Cl)c(Cl)cc21)N=Nc1c(O)[nH]c2ccc(Cl)cc12 | 61.7% (inactive)
33 | O=C1N(Cc2ccccc2Cl)c2ccccc2C12NN=C(c1cccc(Cl)c1)S2 (stereo not given) | -29.6% (active)
34 | CCCC(CCC)(C(N)=O)C(=O)O | 105% (inactive)
35 | COc1cccc(O)c1/C=C(/C)c1ccc2c(OC)cccc2[o+]1 | 112% (inactive)
36 | CC(Br)C(OC(=O)c1ccccc1Cl)c1cc2c(cc1Br)OCO2 (stereo not given) | 66.4% (inactive)
37 | CCCCCCCCCc1cc(CN2CCCCC2)c(O)c(CN2CCCCC2)c1 | 40.4% (inactive)
38 | CCCCCCCCCCN1CCC(N2CCCCC2)CC1 | -73.2% (active)
39 | CC(C)[C@@]12C[C@@H](OC(=O)COC(=O)c3ccccc3)[C@@](C)(O1)[C@@H]1CC[C@@H](C)[C@H]1[C@@H]2OC(=O)/C=C/c1ccccc1 | 85.4% (inactive)
40 | CC1=C(C)C(=O)C(Nc2ccc(C)c(C)c2)=C(Br)C1=O | 1.26% (active)
